Source: PubChem BioAssay (NCI)
The panel holds about 83,000 compounds, 20% with a hit somewhere; the sample as a whole holds those more often.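 For each line, cells grew in 96-well plates with the test compound present at a single concentration for 48 hours.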 Values without a mark were called inactive. Calls of active or inactive are those of the source. Rule for the calls: active = growth percent below 10; inactive = the rest.

tested on: M14 melanoma; experiment: NCI-60 one-dose screen, 48 h (100 = growth as untreated, 0 = no growth, -100 = all killed); conditions: 10 µM unless noted

SMILES | growth
COc1ccc(C2CC(=O)Nc3c2c(C)nn3-c2nc3ccccc3[nH]2)cc1 (stereo unspecified) | 84.5%
CCn1cc2c(cc1=O)-c1nc3ccccc3c3ccnc(c13)C2=O | 28.9%
NCc1cn2cc(Cl)sc2n1 | 108%
CCOc1ccc(Nc2nc(-c3c(C)nc4ncccn34)cs2)cc1 | 21.1%
N#CC1=C(N)Oc2c(ccc3ccccc23)C1c1cccs1 (stereo unspecified) | 17.3%
CCOC(=O)C12CCCC1=CC(=O)CC2 (stereo unspecified) | 112%
CCCC(=O)Oc1ccc(/C(=C(/CC)Cc2ccccc2)c2ccc(OCCN3CCCC3)cc2)cc1 | 63.9%
C=C1CCC2C3(C)COC(c4ccc(OC)cc4Br)OC3CCC2(C)C1/C=C/C1=CCOC1=O (stereo unspecified) | 87.3%
CS(=O)(=O)c1c(Nc2ccccc2)n[nH]c1N | 113%
CC/C=C\C[C@H](O)C/C=C1/C(=O)C=C[C@@H]1C/C=C\CCCC(N)=O | 1.88% (active)
CCN(CC)C12CCCCC1(C)C(C#N)(C#N)C(C#N)=C(N)O2 (stereo unspecified) | 102%
O=C1c2c[n+](Cc3ccccc3)ccc2-c2nc3ccccc3c3ccnc1c23 | -68.4% (active)
Cc1nn(-c2nc3ccccc3[nH]2)c2c1C(c1ccc3c(c1)OCO3)CC(=O)N2 (stereo unspecified) | 42.5%
O=c1ccc2cc3ccccc3cc2[nH]1 | 101%
O=C(Nc1cccc2[nH]c(C(F)(F)F)nc12)c1ccc(Br)cc1F | 48.7%
COc1cc(-c2cnc3nonc3n2)c(OC)c2c1OCO2 | 107%
COc1cnc2c(c1)C(=O)c1c-2n(CCCBr)c(=O)c2cc([N+](=O)[O-])ccc12 | 3.34% (active)
Clc1cccc(Nc2nc(Nc3cnc4ccccc4c3)c3[nH]cnc3n2)c1 | 88%
COc1cc(C2CC(=O)c3c(C)nn(-c4nc5ccccc5[nH]4)c3C2)cc(OC)c1OC (stereo unspecified) | 102%
CC(C)Oc1nc2c(c(=O)n(C)c(=O)n2C)n1C | 107%
CC/C=C\C[C@H](F)C/C=C1/C(=O)C=C[C@@H]1C/C=C\CCCC(=O)OC | 1.2% (active)
Cc1ccn2c(-c3csc(Nc4cccc(O)c4)n3)c(C)nc2c1 | 16%
O=C(/C=C/c1cc2ccccc2[nH]c1=O)/C=C/c1cc2ccccc2[nH]c1=O | -45.4% (active)
COc1ccc(-c2cnoc2-c2cc(OC)c3c(c2)OCCO3)cc1 | 7.58% (active)
CC/C(Cc1ccccc1)=C(\c1ccc(OCCN2CCCC2)cc1)c1ccc(OC(C)=O)cc1 | 75.1%
C[C@]12C[C@@H](c3ccoc3)OC(=O)[C@@H]1CC[C@]1(C)[C@@H]2CC[C@@H](O)[C@]1(C)O | 82.4%
